What all share (assay): DAPPL (digital affinity profiling via proximity ligation, sequencing); 10 mM Tris-HCl pH 7.5, 50 mM NaCl, 1 mM DTT, 4% glycerol, room temperature, 30 min; GST-TFs on glutathione beads, 16-mer random dsDNA library, 0.1% formaldehyde crosslink after washing; high values mean tight binding
Conditions in all cases: protein: recombinant; tags: N-terminal GST; dsDNA, one strand shown

In one test the target is T1, FLI1 (Homo sapiens, UniProt Q01543 1-452).
T1 sequence: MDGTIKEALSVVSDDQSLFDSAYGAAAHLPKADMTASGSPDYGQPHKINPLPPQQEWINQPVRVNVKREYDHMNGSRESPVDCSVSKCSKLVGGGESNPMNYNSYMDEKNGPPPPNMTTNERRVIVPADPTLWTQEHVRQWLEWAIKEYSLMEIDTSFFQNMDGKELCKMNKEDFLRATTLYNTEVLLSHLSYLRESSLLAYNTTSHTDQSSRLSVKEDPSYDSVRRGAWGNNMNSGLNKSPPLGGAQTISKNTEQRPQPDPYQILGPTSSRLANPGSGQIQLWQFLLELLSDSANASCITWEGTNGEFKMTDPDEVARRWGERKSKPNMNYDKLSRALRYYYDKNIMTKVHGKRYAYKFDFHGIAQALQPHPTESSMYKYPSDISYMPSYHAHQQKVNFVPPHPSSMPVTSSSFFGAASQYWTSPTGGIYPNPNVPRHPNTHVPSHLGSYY
The gist of the method: (§1)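 In yeast, human transcription factors were expressed with a GST fusion, then pulled down on glutathione beads and given DNA barcodes. Pooled with a tag-only sample, they were exposed to 200 nmole of a 16-mer random double-stranded DNA library (Tris/NaCl/DTT/glycerol buffer, room temperature, 30 min), washed, crosslinked with 0.1% formaldehyde, proximity-ligated using BsaI/T4 ligase for 1 h at 37 °C, PCR-amplified and read on an Illumina NextSeq500. Each hexamer's frequency of reads for a factor, divided by the matching frequency for the tag-only sample, gives the binding signal.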

A further test concerns the target T2, ELK1 (Homo sapiens, UniProt P19419 1-428).
T2 sequence: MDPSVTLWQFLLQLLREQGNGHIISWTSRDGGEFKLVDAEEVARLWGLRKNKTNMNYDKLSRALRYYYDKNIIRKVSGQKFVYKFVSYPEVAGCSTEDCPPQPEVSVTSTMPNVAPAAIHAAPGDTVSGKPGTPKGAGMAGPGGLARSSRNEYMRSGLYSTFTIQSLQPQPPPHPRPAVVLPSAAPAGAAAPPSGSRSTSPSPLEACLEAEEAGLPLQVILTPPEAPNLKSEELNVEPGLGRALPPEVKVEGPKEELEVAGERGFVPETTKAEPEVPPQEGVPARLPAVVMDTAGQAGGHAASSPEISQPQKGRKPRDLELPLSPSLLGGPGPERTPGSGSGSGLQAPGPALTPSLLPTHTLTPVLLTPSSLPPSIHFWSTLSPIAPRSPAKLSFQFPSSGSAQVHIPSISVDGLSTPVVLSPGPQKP
The gist of the method: as §1

The target of a further test is T3, GABPA (Homo sapiens, UniProt Q06546 1-454).
T3 sequence: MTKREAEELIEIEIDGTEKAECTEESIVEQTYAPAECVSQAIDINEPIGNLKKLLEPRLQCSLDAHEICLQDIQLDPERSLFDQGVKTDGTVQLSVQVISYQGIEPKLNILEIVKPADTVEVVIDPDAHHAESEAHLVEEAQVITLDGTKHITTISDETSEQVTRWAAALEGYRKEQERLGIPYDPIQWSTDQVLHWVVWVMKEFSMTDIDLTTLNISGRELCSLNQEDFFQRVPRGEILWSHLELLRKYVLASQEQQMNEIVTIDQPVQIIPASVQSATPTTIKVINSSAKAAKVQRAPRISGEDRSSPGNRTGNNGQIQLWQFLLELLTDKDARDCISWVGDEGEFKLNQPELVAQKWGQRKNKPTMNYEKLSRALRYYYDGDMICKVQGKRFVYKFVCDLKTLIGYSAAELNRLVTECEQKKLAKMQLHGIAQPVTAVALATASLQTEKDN
The gist of the method: as §1

The target in another test is T4, ERG (Homo sapiens, UniProt P11308 1-479).
T4 sequence: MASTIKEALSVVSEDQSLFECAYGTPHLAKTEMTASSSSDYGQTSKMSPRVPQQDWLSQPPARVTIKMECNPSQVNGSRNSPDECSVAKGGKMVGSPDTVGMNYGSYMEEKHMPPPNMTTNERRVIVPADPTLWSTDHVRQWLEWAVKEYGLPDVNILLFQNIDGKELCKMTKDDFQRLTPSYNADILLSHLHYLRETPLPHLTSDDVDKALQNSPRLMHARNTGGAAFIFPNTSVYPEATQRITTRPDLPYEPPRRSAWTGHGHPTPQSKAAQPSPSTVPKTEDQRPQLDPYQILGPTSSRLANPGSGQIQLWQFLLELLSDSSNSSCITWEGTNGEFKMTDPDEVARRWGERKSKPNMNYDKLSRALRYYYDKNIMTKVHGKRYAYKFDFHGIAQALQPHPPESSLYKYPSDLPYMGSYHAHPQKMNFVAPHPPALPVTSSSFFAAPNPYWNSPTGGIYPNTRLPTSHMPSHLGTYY
The gist of the method: as §1

The next test concerns the target ELF1 (Homo sapiens, UniProt P32519 1-619). The gist of the method: as §1
For the next test, the target named is T5, EHF (Homo sapiens, UniProt Q9NZC4 1-300).
T5 sequence: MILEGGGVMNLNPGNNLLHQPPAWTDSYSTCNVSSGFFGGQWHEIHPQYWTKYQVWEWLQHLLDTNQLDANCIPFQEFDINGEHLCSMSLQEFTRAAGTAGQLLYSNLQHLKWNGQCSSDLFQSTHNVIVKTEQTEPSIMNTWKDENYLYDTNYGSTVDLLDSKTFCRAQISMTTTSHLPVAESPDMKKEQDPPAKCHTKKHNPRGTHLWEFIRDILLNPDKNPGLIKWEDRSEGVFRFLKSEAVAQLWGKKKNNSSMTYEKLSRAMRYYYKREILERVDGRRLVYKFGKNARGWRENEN
The gist of the method:
as §1

Another test concerns the target SPI1 (Homo sapiens, UniProt P17947 1-270). The gist of the method: as §1
A further test addresses SPIB (Homo sapiens, UniProt Q01892 1-262). The gist of the method: as §1
Another test addresses T6, ELK3 (Homo sapiens, UniProt P41970 1-407).
T6 sequence: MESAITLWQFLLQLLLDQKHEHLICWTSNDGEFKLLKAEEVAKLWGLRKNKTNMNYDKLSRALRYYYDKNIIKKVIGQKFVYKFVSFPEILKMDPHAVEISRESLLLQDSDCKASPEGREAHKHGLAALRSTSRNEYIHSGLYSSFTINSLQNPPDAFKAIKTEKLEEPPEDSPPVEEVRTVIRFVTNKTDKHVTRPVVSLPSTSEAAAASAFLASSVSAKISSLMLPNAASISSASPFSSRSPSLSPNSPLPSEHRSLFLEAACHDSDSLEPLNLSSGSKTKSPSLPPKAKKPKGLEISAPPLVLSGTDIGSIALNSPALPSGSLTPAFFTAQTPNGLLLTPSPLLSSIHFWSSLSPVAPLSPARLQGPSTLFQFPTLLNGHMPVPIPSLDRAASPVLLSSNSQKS
The gist of the method: as §1

Chain of SPIB (Q01892 whole entry): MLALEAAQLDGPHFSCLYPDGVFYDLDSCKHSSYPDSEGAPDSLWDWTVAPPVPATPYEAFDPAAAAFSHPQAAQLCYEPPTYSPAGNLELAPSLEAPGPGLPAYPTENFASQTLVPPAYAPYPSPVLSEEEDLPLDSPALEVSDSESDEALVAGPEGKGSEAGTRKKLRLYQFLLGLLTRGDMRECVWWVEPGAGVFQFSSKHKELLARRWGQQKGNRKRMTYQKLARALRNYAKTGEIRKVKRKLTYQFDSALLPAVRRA
Chain of ELF1 (P32519 whole entry): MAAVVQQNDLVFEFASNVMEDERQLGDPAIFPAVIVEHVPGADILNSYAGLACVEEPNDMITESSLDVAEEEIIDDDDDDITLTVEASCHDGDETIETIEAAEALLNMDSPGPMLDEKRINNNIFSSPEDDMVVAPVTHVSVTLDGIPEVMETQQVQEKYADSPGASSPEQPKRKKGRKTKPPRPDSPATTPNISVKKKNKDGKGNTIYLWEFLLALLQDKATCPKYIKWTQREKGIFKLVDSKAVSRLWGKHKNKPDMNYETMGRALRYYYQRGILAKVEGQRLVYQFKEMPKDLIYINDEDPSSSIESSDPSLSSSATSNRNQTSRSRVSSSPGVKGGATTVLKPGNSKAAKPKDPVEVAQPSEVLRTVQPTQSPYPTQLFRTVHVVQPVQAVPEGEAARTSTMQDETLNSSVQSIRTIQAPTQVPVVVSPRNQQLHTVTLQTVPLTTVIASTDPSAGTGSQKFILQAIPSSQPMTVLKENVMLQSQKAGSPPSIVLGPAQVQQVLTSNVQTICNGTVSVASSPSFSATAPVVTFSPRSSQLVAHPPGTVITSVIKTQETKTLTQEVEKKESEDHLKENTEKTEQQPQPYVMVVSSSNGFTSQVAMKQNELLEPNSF

In the case of ATACTA, the binding signal with FLI1 is 1.16 fold enrichment (6-mer frequency, TF over GST control); in the test with ELK1, 1.11 fold enrichment (6-mer frequency, TF over GST control); with GABPA, 1.25 fold enrichment (6-mer frequency, TF over GST control); in the test with ERG, 1.17 fold enrichment (6-mer frequency, TF over GST control); with ELF1 it was 1.21 fold enrichment (6-mer frequency, TF over GST control); with EHF, 1.22 fold enrichment (6-mer frequency, TF over GST control). For the same sequence, the binding signal in the test with SPI1 was 1.13 fold enrichment (6-mer frequency, TF over GST control); with SPIB it was 1.22 fold enrichment (6-mer frequency, TF over GST control); with ELK3 it was 1.06 fold enrichment (6-mer frequency, TF over GST control).

The record behind these values is article PMC7862700, “An all-to-all approach to the identification of sequence-specific readers for epigenetic DNA modifications on cytosine”.
